Hit rate of the full screen: of about 2,500 compounds, about 360 (14%) were called active. The list is a sample of the results. A number with no mark means an inactive call.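 The calls were made as follows: active = signal-lowering compounds whose fitted half-maximal concentration AC50 is no higher than ten times their top tested concentration; inconclusive = flat curve with 30 to 70% inhibition, or poor fit; inactive = flat within 30%, signal increase, or AC50 above limit.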
Experiment: HRP/luminol detection interference without ALR, dose response, artefact control for ALR inhibitor project, biochemical, luminescence, no ALR or DTT, cherry-pick (AID 540356);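 as to activity change, negative = inhibition: 0% = median of neutral control wells and -100% = median of quercitin 100 µM wells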
Conditions: HRP/H2O2 luminol luminescence counterscreen; series mostly up to 10 µM; activity change, negative = inhibition: at the top concentration
In the case of `COc1ccc(OC)c(CNc2ccc3c(c2)nc(C)n3C)c1`, the “activity change, negative = inhibition” value is reported as -7.25%. With `CNC(=O)c1cc(Nc2nnc(-c3ccc(O)cc3)c3ccccc23)ccc1OC` the “activity change, negative = inhibition” value was -3.44%. With `Cc1[nH]c2ccccc2c1/C=N/NC(=O)Cc1cccs1` the “activity change, negative = inhibition” value was 0.71%. With `S=c1[nH]nc(-c2ccco2)n1/N=C/c1ccccc1` the “activity change, negative = inhibition” value was -3.81%. For `Oc1ccc(/C(Cc2ccccn2)=N\Nc2ccccc2)c(O)c1`, the “activity change, negative = inhibition” value was -13%. In the case of `Cc1nnc2sc(SCc3cccc(Cl)c3)nn2c1=O`, the “activity change, negative = inhibition” value is reported as -3.49%. In the case of `S=c1[nH]nc(-c2cccc3ccccc23)n1-c1cccnc1`, the “activity change, negative = inhibition” value is reported as -7.05%. With `Cc1ccc(S(=O)(=O)Nc2cc(C)c(O)cc2C)cc1` the “activity change, negative = inhibition” value was -3.78%. For `Cc1cccc(Oc2ccc3c(c2)cc(C(=O)O)n3C)c1`, the “activity change, negative = inhibition” value was -1.07%. With `Nc1ccc(-c2nc3ccccc3[nH]2)cc1` the “activity change, negative = inhibition” value was -5.97%. With `O=C(O)CCc1ccc(-c2cccs2)n1NC(=O)c1cccs1` the “activity change, negative = inhibition” value was -2.5%. In the case of `Cc1cc(C(=O)N2CCCC(Nc3ccc(C(C)C)cc3)C2)nn1C` (stereo unspecified), the “activity change, negative = inhibition” value is reported as -3.19%. For `COc1ccc(CNc2cc(C)ccc2C)c(OC)c1OC`, the “activity change, negative = inhibition” value was -0.348%. With `O=C(NCC(c1ccco1)N1CCc2ccccc21)c1ccccc1F` (stereo unspecified) the “activity change, negative = inhibition” value was 0.891%. In the case of `C/C(=N\Nc1nc2ccccc2[nH]1)c1ccc2c(c1)OCO2`, the “activity change, negative = inhibition” value is reported as -0.401%. With `NC(=O)c1ccc(CSc2nc3ccccc3s2)cc1` the “activity change, negative = inhibition” value was 2.17%. For `COc1cc(/C=N/N2C(=O)C3C4C=CC(CC4)C3C2=O)ccc1O` (stereo unspecified), the “activity change, negative = inhibition” value was -1.77%. With `COc1cc(/C=N/N2C(C)CCCC2C)cc(Br)c1O` (stereo unspecified) the “activity change, negative = inhibition” value was -7.59%. With `Cc1ccc(N/N=C2/CCCNC2=O)cc1` the “activity change, negative = inhibition” value was -2.46%. In the case of `COc1ccc(C2CC(c3ccccc3)=NN2c2ccccc2)c(C(=O)O)c1OC` (stereo unspecified), the “activity change, negative = inhibition” value is reported as -9.87%. For `O=C(Cn1cc(C(F)(F)F)ccc1=O)N/N=C/c1ccc(O)cc1`, the “activity change, negative = inhibition” value was -3.05%. In the case of `COC(=O)c1sccc1NC(=O)c1cc(C)on1`, the “activity change, negative = inhibition” value is reported as 2.59%. In the case of `Clc1nnc(N2CCCCC2)c2ccccc12`, the “activity change, negative = inhibition” value is reported as -0.603%. With `CN(C)c1ccc(/C=N/NC(=O)CCC(=O)NCc2ccccc2)cc1` the “activity change, negative = inhibition” value was 1.49%. With `CN(C)c1ccc(NC(=O)CN2CCc3ccccc3C2)cc1` the “activity change, negative = inhibition” value was -5.48%. In the case of `CN(C)c1ccc(CN(C(=O)c2ccccc2Br)C2CCS(=O)(=O)C2)cc1` (stereo unspecified), the “activity change, negative = inhibition” value is reported as -3.29%. With `CSCC[C@H](NC(=O)N1CCn2c1nc1ccccc12)C(=O)NC1CCCCC1` the “activity change, negative = inhibition” value was 0.885%. In the case of `O=C(CN1CCN(c2ccc(O)cc2)CC1)Nc1ccc(S(=O)(=O)N2CCCC2)cc1`, the “activity change, negative = inhibition” value is reported as -5.81%. In the case of `Cc1ccc(NC2CCCN(C(=O)CCc3scnc3C)C2)cc1C` (stereo unspecified), the “activity change, negative = inhibition” value is reported as -3.85%. With `COc1ccc(CC(=O)N2CCN=C2SCc2ccc([N+](=O)[O-])cc2)cc1` the “activity change, negative = inhibition” value was -0.324%. For `CC(C(=O)NC1C=CS(=O)(=O)C1)N1C(=O)/C(=C\c2ccccc2)SC1=S` (stereo unspecified), the “activity change, negative = inhibition” value was -1.27%. With `CC1(CCC(=O)N2CCCC(Nc3ccc(F)cc3)C2)CC1` (stereo unspecified) the “activity change, negative = inhibition” value was -2.92%. With `Cc1ccc(C(=O)Nc2cccc([N+](=O)[O-])c2)cc1S(=O)(=O)Nc1ccc(C(=O)O)cc1` the “activity change, negative = inhibition” value was -1.41%. With `Cc1ccc(C(=O)NCCSc2snnc2C)cc1` the “activity change, negative = inhibition” value was 7.72%. For `CCN(CCNC(=O)C1CCN(S(=O)(=O)c2cccc3nsnc23)CC1)c1ccccc1`, the “activity change, negative = inhibition” value was -0.842%. For `Fc1ccc(-c2ccnc(=S)[nH]2)cc1`, the AC50 was 2.78 µM (active). With `C/C(=C\c1ccc(N)cc1)c1nc2ccccc2[nH]1` the AC50 was 6.64 µM (active). In the case of `O=C(Nc1ccc(O)cc1)c1ccc(C(=O)c2ccccc2)o1`, the “activity change, negative = inhibition” value is reported as -0.476%. In the case of `CCn1c(-c2ccc(Cl)cc2)n[nH]c1=S`, the “activity change, negative = inhibition” value is reported as -8.41%. In the case of `O=C(Nc1ccccc1N1CCCC1)c1cccnc1`, the “activity change, negative = inhibition” value is reported as -10.3%. With `CC(=O)c1ccc(S(=O)(=O)Nc2cccc(S(=O)(=O)NC3=NCCC3)c2)cc1` the “activity change, negative = inhibition” value was 0.003%. For `CCN(CCCNC(=O)CNC(=O)Cn1cnc2ccccc2c1=O)c1ccccc1`, the “activity change, negative = inhibition” value was -0.598%. In the case of `C/C(=N\NC(=O)c1cccc(N/N=C(\C)c2ccncc2)c1)c1ccncc1`, the “activity change, negative = inhibition” value is reported as -0.18%. With `Cc1ccc(-c2n[nH]c(=S)n2/N=C/c2c(C)[nH]n(-c3ccccc3)c2=O)cc1` the “activity change, negative = inhibition” value was -10.5%. In the case of `COc1ccc(Cc2nc3ccccc3n2CC(=O)N/N=C/c2ccc(O)cc2)cc1OC`, the “activity change, negative = inhibition” value is reported as -5.93%. In the case of `COc1cc(/C=N/NC(=O)CNC(=O)c2ccncc2)ccc1O`, the “activity change, negative = inhibition” value is reported as -3.2%. With `COc1ccc2nc(-c3ccc(N)cc3)[nH]c2c1` the “activity change, negative = inhibition” value was -3.19%. For `Nc1ccc(CCc2ccc(N)cc2)cc1`, the “activity change, negative = inhibition” value was 2.66%. With `COc1cc(/C=N/N2CCCCC2)cc([N+](=O)[O-])c1O` the “activity change, negative = inhibition” value was -15.9%. For `Cc1ccc2nc(-c3cccc(N)c3)[nH]c2c1`, the “activity change, negative = inhibition” value was -2.99%. In the case of `Nc1cccc(C(=O)Nc2ccc3nc(-c4cccnc4)[nH]c3c2)c1`, the “activity change, negative = inhibition” value is reported as -4.09%. With `c1ccc(CNc2ncnc3sc4c(c23)CCCC4)nc1` the “activity change, negative = inhibition” value was 0.476%. In the case of `O=C(O)c1ccccc1C(=O)Nc1ccc(-c2csc(-c3ccccc3)n2)cc1`, the “activity change, negative = inhibition” value is reported as 1.08%. In the case of `Cc1cccc(N2CC(C(=O)Nc3ccccc3N3CCCC3)CC2=O)c1C` (stereo unspecified), the “activity change, negative = inhibition” value is reported as -8.55%. In the case of `CN(C)c1ccc(NC(=O)CCn2c(=S)oc3ccccc32)cc1`, the “activity change, negative = inhibition” value is reported as -3.01%. For `COc1ccc(N2CCN(C(=O)CCNC(=O)c3ccc(C(C)(C)C)cc3)CC2)cc1`, the “activity change, negative = inhibition” value was -1.79%. With `Cc1ccc(NC(=O)CCC(=O)N/N=C/c2ccc(O)cc2)cc1` the “activity change, negative = inhibition” value was -3.47%. For `CC(=O)Nc1ccc(-c2csc(NNC(=O)c3ccccc3)n2)cc1`, the “activity change, negative = inhibition” value was 3.23%. In the case of `COc1cc(/C=N/NC(=O)c2nc3ccccn3c2C)cc(OC)c1O`, the “activity change, negative = inhibition” value is reported as -5.24%. In the case of `Cc1occc1C(=O)NCCCCc1ccccc1`, the “activity change, negative = inhibition” value is reported as -2.42%. For `CC1C(=O)NN=C1C(=O)N/N=C\c1ccc(O)cc1O` (stereo unspecified), the AC50 was 8.82 µM (active).

— PubChem BioAssay AID540356 (Broad Institute, 2011)
